Source: PubChem BioAssay (Tox21)
A number with no mark means an inactive call. Calls of active or inactive are those of the source. Calls come from the whole dose curve; as a rule, active = well fitted curve in the direction sought with a large enough effect in the repeat runs; inconclusive = weak or mixed curves; inactive = flat fitted curve, though single readings scatter.
% is set by controls: 0 for no effect and ±100 for the full control effect.

Assay: qHTS assay to test for compound auto fluorescence at 535 nm (green) in HEK293 cells (AID 720680)
Details: green autofluorescence 485/535 nm; series mostly up to 91.3 µM; fluorescence, % of fluorescein: at the top concentration
Text: U.S. Tox21 Program National Center for Advancing Translational Sciences [NCATS] NIH Chemical Genomics Center [NCGC] U.S. Environmental Protection Agency [EPA] National Institutes of Environmental Health Sciences [NIEHS] National Toxicology Program [NTP] U.S. Food and Drug Administration [FDA] Tox21 Assay Overview: Compound auto fluorescence often interferes with screening of the compound library against various biological targets and signaling pathways. Some of these compounds may have fluorophoric properties. Such properties may interfere with the assay outputs resulting in false positives and/or negatives. To decrease such complications and ensure the compound activities are relevant in terms of biological response, the Tox21 10K compound library was screened for auto fluorescence. From the fluorophores used as reporter signals in our screening assays, the auto fluorescence equivalencies of compounds against three fluorophores have been evaluated: Triamterene, Fluorescein and Rose Bengal sodium for blue, green and red fluorescence, respectively. The fluorescence intensities were measured using Excitation/Emission wavelengths at 405/460nm, 485/535nm and 540/590nm for blue, green and red labels, respectively. This assay includes the green fluorescence data.
Tox21 Assay Protocol Summary: 2,000 HEK293 cells in 5 uL of culture medium containing 10% dialyzed FBS per well were dispensed into black wall/clear bottom 1536-well plates using a Multidrop Combi Dispenser (Thermo Scientific). The assay plates were incubated for 4-5 hr at 37C to allow cell attachment to the well bottom, followed by the transfer of 23 nL compound or DMSO vehicle by a pintool work station (Kalypsys, San Diego, CA). After the assay plates were incubated overnight at 37C and 5% CO2, fluorescence intensities in the assay plates were measured by an Envision (PerkinElmer, Shelton, CT) plate reader using three labels for measuring blue, green and red fluorescence at […] 460, 535 and 590nm respectively.
In the case of O=C(O)CCSCCC(=O)O, the “fluorescence, % of fluorescein” value is reported as -0.0174%. For CN1C(C)(C)CC(O)CC1(C)C, the “fluorescence, % of fluorescein” value was 0.0761%. With Nc1ccn([C@@H]2O[C@H](CO)[C@@H](O)[C@@H]2O)c(=O)n1 the “fluorescence, % of fluorescein” value was 0.113%. In the case of CC(=O)N1C[C@H](O)C[C@H]1C(=O)O, the “fluorescence, % of fluorescein” value is reported as -0.0083% [at 46 µM]. In the case of O=C(c1ccccc1)C1(O)CCCCC1, the “fluorescence, % of fluorescein” value is reported as 0.0358%. With CCCCOC(=O)CCC(C)=O the “fluorescence, % of fluorescein” value was -0.0284%. In the case of CCN[C@H]1C[C@H](C)S(=O)(=O)c2sc(S(N)(=O)=O)cc21, the “fluorescence, % of fluorescein” value is reported as -0.0813% [at 46 µM]. For O=C1CCCCCCCCCCCCCCO1, the “fluorescence, % of fluorescein” value was 0.119%. Compound CO[C@@]1(NC(=O)C(C(=O)O)c2ccc(O)cc2)C(=O)N2C(C(=O)O)=C(CSc3nnnn3C)CO[C@@H]21 (stereo not given in full) has a fluorescence, % of fluorescein of 0.0617% [at 18.6 µM]. For CCCCCC(C)N (stereo not given), the “fluorescence, % of fluorescein” value was 0.0793% [at 46 µM]. With CCCC(C)C(=O)OCC (stereo not given) the “fluorescence, % of fluorescein” value was 0.12%. In the case of O=C1c2ccccc2C(=O)c2cc(O)ccc21, the “fluorescence, % of fluorescein” value is reported as -0.0064%. Work on Cc1ccc(C(=O)c2ccc(CC(=O)O)n2C)cc1 yielded a fluorescence, % of fluorescein of -0.0701% [at 18.6 µM]. In the case of CCN(C=O)CC, the “fluorescence, % of fluorescein” value is reported as 0.123% [at 95.7 µM]. For CCCn1cc[n+](C)c1C, the “fluorescence, % of fluorescein” value was -0.072% [at 95.7 µM]. For O=CN(CCO)CCO, the “fluorescence, % of fluorescein” value was -0.0056%. In the case of CC1=CC(=O)[C@H]2C[C@@H]1C2(C)C, the “fluorescence, % of fluorescein” value is reported as 0.0493%. For Nc1ccn([C@@H]2O[C@H](CO)[C@@H](O)C2(F)F)c(=O)n1, the “fluorescence, % of fluorescein” value was -0.0849% [at 46 µM]. In the case of C=CCCCCCCCCC(=O)OCC, the “fluorescence, % of fluorescein” value is reported as 0.0261%. With CC(C)=CCC/C(C)=C/C#N the “fluorescence, % of fluorescein” value was -0.181% [at 95.7 µM]. For C[N+](C)(CCOc1ccccc1)Cc1cccs1, the “fluorescence, % of fluorescein” value was 0.0042% [at 46 µM]. For COC(=O)Nc1ccc(Cl)c(Cl)c1, the “fluorescence, % of fluorescein” value was 0.0174%. With C1CCC2(CCCCO2)OC1 the “fluorescence, % of fluorescein” value was 0.0017%. In the case of NO, the “fluorescence, % of fluorescein” value is reported as 0.0129% [at 95.7 µM]. For CC(=O)c1ccccc1[N+](=O)[O-], the “fluorescence, % of fluorescein” value was 0.0387%. With CCCCCCCCCCCCSC the “fluorescence, % of fluorescein” value was 0.0084%. In the case of CCCCCCCCCCCCCCC(=O)O, the “fluorescence, % of fluorescein” value is reported as 0.14%. In the case of c1ccc(Cc2ccccc2)cc1, the “fluorescence, % of fluorescein” value is reported as 0.0415%. C[N+]1(C)CCCC(OC(=O)C(O)(c2ccccc2)c2ccccc2)C1 (stereo not given) showed a fluorescence, % of fluorescein of -0.129% [at 18.6 µM]. In the case of CC(C)(C)C(=O)c1ccccc1, the “fluorescence, % of fluorescein” value is reported as -0.0527%. In the case of CC(C)(C)C(=O)Oc1ccc(S(=O)(=O)Nc2ccccc2C(=O)NCC(=O)O)cc1, the “fluorescence, % of fluorescein” value is reported as -0.0539% [at 46 µM]. With CC(C)C1CCC(O)CC1 (stereo not given) the “fluorescence, % of fluorescein” value was 0.055%. With CN1CCC(=C2c3ccccc3CCc3cccnc32)CC1 the “fluorescence, % of fluorescein” value was 0.0357% [at 46 µM]. With CCC(C)(CCCC(C)C)OC(C)=O (stereo not given) the “fluorescence, % of fluorescein” value was 0.0219%. With NCCCC[C@H](N[C@@H](CCc1ccccc1)C(=O)O)C(=O)N1CCC[C@H]1C(=O)O the fluorescence, % of fluorescein was -0.012% [at 18.6 µM]. With CNCCO the “fluorescence, % of fluorescein” value was 0.0629%. For CC1(C)OC[C@@H](COC(=O)CCc2ccc(OC[C@@H](O)CNCCNC(=O)N3CCOCC3)cc2)O1, the outcome was “inactive”. In the case of COc1cc(C(=O)NCc2ccc(OCCN(C)C)cc2)cc(OC)c1OC, the fluorescence, % of fluorescein is reported as -0.015% [at 18.6 µM]. For CCCCCCCCCCOc1cc2c(=O)c(C(=O)OCC)c[nH]c2cc1OCC, the “fluorescence, % of fluorescein” value was -0.0243% [at 46 µM]. In the case of CCOc1ccc2nc(S(N)(=O)=O)sc2c1, the “fluorescence, % of fluorescein” value is reported as -0.007% [at 46 µM].
